GLS inhibitor: glutaminase GLS (human) inhibition. AID 624170. O94925. GLS enzymatic activity, qHTS titration. Potency, µM (doses to about 45.5 µM), usual class: inhibitors. hit rate 0.21% among 410,000
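Assay buffer: 45 mM KH2PO4 pH 8.2, 0.02% Tween-20. hKGA acts on L-glutamine (1 mM solution added); product glutamate is reported by an oxidase/peroxidase Amplex Red coupling, with fluorescence taken at baseline and 30 min.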
Pol iota inh: blocks human DNA polymerase iota activity | Potency, µM (top dose mostly 115 µM), actives largely listed as inhibitors | Q9UNA4 | hit rate 1% among 390,000 | AID 588590 | Pol iota fluorescent replication assay, 10 min
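Pol iota at 10 nM preincubated 15 min with compounds at room temperature; reaction started with fluorescent substrate, 50 nM final. Fluorescence read kinetically at 0 and 10 min; buffer-only wells as negative control.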
Pol kappa inh: blocks human DNA polymerase kappa activity. purified Pol kappa, fluorescent DNA synthesis assay, 10 min. Potency, µM (titrated, usually from 107 µM), hits mostly inhibitors. hit rate 0.53% among 400,000
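Inhibition of 10 nM Pol kappa is measured by a fluorescent read-out at 0 and 10 min following addition of 50 nM substrate (final), with a 15-min room-temperature compound preincubation.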
APE1 inh: inhibitors of human APE1 endonuclease; Potency, µM (top dose mostly 65.8 µM), hits mostly inhibitors; recombinant APE1, TAMRA/BHQ-2 abasic DNA cleavage fluorescence; P27695; hit rate 0.35% among 350,000; also: nearly all actives have a fitted effect of over 55% in size
Target sequence (P27695 whole entry, looked up): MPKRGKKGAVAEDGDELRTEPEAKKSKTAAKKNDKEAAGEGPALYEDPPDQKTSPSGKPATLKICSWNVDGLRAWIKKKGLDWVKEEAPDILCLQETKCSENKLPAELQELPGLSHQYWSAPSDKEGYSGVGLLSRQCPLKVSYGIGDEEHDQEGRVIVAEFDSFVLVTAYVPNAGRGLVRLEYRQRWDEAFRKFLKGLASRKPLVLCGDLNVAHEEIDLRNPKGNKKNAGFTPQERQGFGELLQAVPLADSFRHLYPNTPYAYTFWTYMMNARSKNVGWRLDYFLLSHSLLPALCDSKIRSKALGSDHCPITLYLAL
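APE1 at 0.75 nM preincubated 15 min at room temperature with compound. Reaction then started with 50 nM double-stranded THF-abasic substrate labelled with TAMRA/BHQ-2, and 525/598 nm fluorescence read kinetically. Activity taken as third-minus-first read difference, normalized to DMSO and NSC13755 controls.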
Pol beta inh: blocks human DNA polymerase beta activity; P06746; Pol beta primer extension/strand displacement, fluorescence kinetic; Potency, µM (series often up to 114 µM), most hits filed as inhibitors; hit rate 1.3% among 340,000; AID 485314
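Human Pol beta at 10 nM; strand-displacement substrate 50 nM final. Compound exposure 15 min at room temperature before start, reaction 10 min at room temperature.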
Pol eta inh: inhibitors of human DNA polymerase eta. recombinant Pol eta, fluorescent DNA replication assay. Potency, µM (doses to about 114 µM), actives largely listed as inhibitors. hit rate 1.2% among 390,000
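Pol eta at 10 nM preincubated with compounds 15 min at room temperature; reaction started with fluorescent substrate (50 nM final) and read kinetically at 0 and 10 min.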
Of the large screens only hits and unclear results are named; the others gave an inactive call. Most compounds without a hit are left out; they make up all but 2.4% or so of the library. Calls follow the shape of the dose curve; as a rule, active = well fitted curve in the direction sought with a large enough effect; inconclusive = small, poorly fitted or top-dose-only effect, or another doubt; inactive = no such curve, though single readings can be large; an effect the other way counts as inactive or inconclusive.

COc1cc(/C=N/NC(=O)Cn2cnc3ccccc3c2=O)ccc1O	GLS inhibitor 20µM
O=C(COc1ccccc1)OCc1cc(=O)n2nc(C3CC3)sc2n1	GLS inhibitor inconclusive (no result: APE1 inh)
Nc1ccc(-c2nc3cc(N)ccc3s2)cc1	Pol beta inh inconclusive
Cc1no[n+]([O-])c1COc1cccc(/C=N/Nc2nncn2N)c1	Pol iota inh 20µM, Pol beta inh inconclusive
Cc1oc(C)c2c(=O)ccc3c(c12)OC(N)=C(C#N)C3c1ccc(F)cc1 (stereo unspecified)	Pol iota inh inconclusive, Pol kappa inh inconclusive, Pol beta inh 20µM, Pol eta inh inconclusive
COC(=O)NC(NC(=S)Nc1ccc([N+](=O)[O-])cc1)C(Cl)(Cl)Cl (stereo unspecified)	none
COc1ccccc1C(=O)NC1(C(F)(F)F)NC(=O)N(CCc2ccccc2)C1=O (stereo unspecified)	Pol iota inh 79.4µM (no result: APE1 inh)
Cc1ccc(NC(=O)/C(=C/c2ccco2)c2ccccc2)c(C)c1	none
Cc1nc2ccccc2c(=O)n1/N=C/c1c(O)ccc2ccccc12	Pol iota inh inconclusive
C[n+]1ccc(C(c2c[nH]c3ccccc23)c2cc[n+](C)c3ccccc23)c2ccccc21	Pol iota inh 89.1µM, Pol kappa inh 79.4µM (no result: GLS inhibitor, APE1 inh, Pol beta inh, Pol eta inh)
COc1cc(-n2c(C)nc3cc(C(=O)O)ccc32)cc(OC)c1OC	none
CCC(CO)Oc1cc(NCc2ccccc2)c2ncn(C(C)C)c2c1 (stereo unspecified)	Pol iota inh 17.8µM (no result: Pol beta inh)
Cc1ccc(C(=O)NCC(=O)NCC(=O)OCC(=O)c2ccc([N+](=O)[O-])cc2)cc1	none
CC(C)(C)NC[C@H](O)c1ccc(O)c(CO)c1	none (no result: GLS inhibitor, Pol iota inh, Pol beta inh, Pol eta inh)
CCOC(=O)c1c2c(n(-c3ccc(OC)cc3)c1C)C(=O)C(=O)c1ccccc1-2	Pol iota inh 8.9µM, Pol eta inh 3.2µM (no result: APE1 inh, Pol beta inh)
COc1ccccc1-n1cnc2sc(-c3ccccc3)cc2c1=O	none
c1ccc(-n2nnnc2Oc2ccc(-c3nnco3)cc2)cc1	none
COc1ccc(N2CCN(C(=O)c3ccc(Br)o3)CC2)cc1	none
CC1=NN(c2ccc(Br)cc2)C(=O)/C1=C/c1ccc(-c2ccccc2C(=O)O)o1	Pol iota inh inconclusive, Pol eta inh 79µM
O=C(CCN1C(=O)/C(=C/c2ccc(F)cc2)SC1=S)Nc1cc([N+](=O)[O-])ccc1O	Pol iota inh inconclusive, Pol beta inh 44.7µM
CC(C)(C)C(=O)Nc1ccc(Sc2ccc([N+](=O)[O-])cc2)cc1	none
CC(C(=O)N1CCCCCC1)N(c1ccc(Cl)cc1)S(C)(=O)=O (stereo unspecified)	none
Cc1cc(/C=C(\C#N)C(=O)NCC2CCCO2)c(C)n1-c1ccc(Cl)cc1 (stereo unspecified)	none
Cc1ccc(Cl)cc1NC(=O)CSC1=Nc2ccccc2C2=NC(Cc3ccccc3)C(=O)N12 (stereo unspecified)	none (no result: APE1 inh)
COc1cccc(NC(=O)CN(C)C(=O)CCc2nc3sc4c(c3c(=O)[nH]2)CCCC4)c1	Pol iota inh 28.2µM, Pol beta inh 35.5µM, Pol eta inh 22.4µM
COc1ccc(OC)c(N(CC(=O)NC2CC3CCC2C3)S(=O)(=O)c2ccccc2)c1 (stereo unspecified)	none
NC(=O)c1cccc2c1C(=O)N(C1CCCCC1)C2	Pol iota inh inconclusive, Pol kappa inh inconclusive, Pol beta inh inconclusive, Pol eta inh 50µM
O=C(O)/C=C/c1cn(-c2ccccc2)nc1-c1cccc([N+](=O)[O-])c1	none
CCOc1ccc(-c2cc(C)n3nc(C(=O)Nc4cc(Cl)ccc4O)cc3n2)cc1	Pol iota inh 79µM, Pol beta inh 7.1µM, Pol eta inh inconclusive (no result: APE1 inh)
COn1c2c(c3c4nonc4ccc31)CCCC2	Pol iota inh 22µM
CC(C)OC(=O)CC12CN(C)CC(CC(=O)OC(C)C)(CN(C)C1)C2=O	none
O=[N+]([O-])c1ccc(F)cc1OCc1cccc(S(=O)(=O)N2CCOCC2)c1	none (no result: Pol beta inh)
COc1cc(/C=C/C(=O)O)cc(S(=O)(=O)NCc2ccco2)c1OC	none
COc1ccc(C(=O)Nc2sc3c(c2C#N)CCN(C(C)=O)C3)cc1	none
COc1cccc(OCC(=O)NNC(=O)Cc2cccs2)c1	none
COc1ccc(S(=O)(=O)N2CCN(CC(=O)c3ccc(O)c(O)c3)CC2)cc1	Pol iota inh inconclusive, Pol kappa inh 32µM, Pol beta inh inconclusive, Pol eta inh inconclusive
CCCn1c(=O)c2ccccc2n2c(=S)[nH]nc12	none
COc1cc(/C=N/NC(=O)COc2ccc([N+](=O)[O-])cc2)ccc1OCC(=O)N1CCOCC1	Pol beta inh 18µM
CC(=O)Nc1ccc2c(=O)n(-c3ccccc3)sc2c1	GLS inhibitor 6.3µM (no result: Pol iota inh, Pol kappa inh, APE1 inh, Pol beta inh)
Cc1cccc(Cn2c(C)c(CNC3CCCCCC3)c(C(=O)O)c2C)c1	none (no result: APE1 inh)
CC(C)[C@H](NC(=O)OCc1ccccc1)C(=O)OCC(=O)NCc1ccco1	Pol iota inh 16µM, Pol eta inh 50µM (no result: APE1 inh, Pol beta inh)
CCOc1ccc(C(=O)Nc2cc(NC(=O)c3ccco3)ccc2OC)cc1Br	none (no result: APE1 inh)
COc1ccc(OCc2nnc(SCC(=O)NCc3ccco3)o2)cc1	none
CN1CCN(C(=O)c2cnn(-c3cccc(F)c3)c2C2CCN(C(=O)OC(C)(C)C)CC2)CC1	none (no result: APE1 inh)
Cc1nn2c(-c3cccc(NC(=O)CN4CCOCC4)c3)nnc2c2ccccc12	Pol iota inh 39.8µM, Pol eta inh inconclusive (no result: APE1 inh, Pol beta inh)
CN(C)c1cccc(NC(=O)c2cccc3ccccc23)c1	none
O=C(O)c1ccc(N/N=C/c2ccc(-c3cccc(Cl)c3)o2)cc1	Pol iota inh inconclusive, Pol beta inh inconclusive, Pol eta inh 79µM
CCn1c2c(c(=O)n3ncc(C(=O)Nc4cc(Cl)ccc4C)c13)CN(Cc1ccc(OC)cc1)CC2	none (no result: APE1 inh)
COc1cccc(C(=O)c2cn(CC(=O)NCc3ccco3)c3nc(C)ccc3c2=O)c1	Pol iota inh 22µM, Pol kappa inh 89µM, Pol beta inh inconclusive, Pol eta inh 40µM
CCOC(=O)C1CCN(Cc2cc(C(C)(C)C)c(O)c(C(C)(C)C)c2)CC1	none
CC(=O)[C@@]1(O)Cc2c(O)c3c(c(O)c2[C@H](O[C@H]2C[C@H](N)[C@H](O)[C@H](C)O2)C1)C(=O)c1ccccc1C3=O	none (no result: Pol iota inh, Pol kappa inh, APE1 inh, Pol beta inh, Pol eta inh)
COc1cccc(OC)c1C(=O)Nc1ccc(CN2CCOCC2)cc1	none
O=C(Nc1ccc2c(c1)CCC2)C1COc2ccccc2O1 (stereo unspecified)	Pol iota inh inconclusive, APE1 inh inconclusive, Pol beta inh 18µM
C#CCOCCOCCOCCNc1nc(N2CCN(C(=O)Cn3cc(CCCCN)nn3)CC2)nc(N2CCN(C(=O)Cn3cc(CCCCN)nn3)CC2)n1	Pol iota inh inconclusive, Pol kappa inh inconclusive, Pol beta inh 40µM
CCCCn1c(NC(=O)c2ccccc2Cl)c(C#N)c2nc3ccccc3nc21	Pol iota inh 3.55µM, APE1 inh inconclusive, Pol eta inh 20µM
COc1ccc(NC(=O)COC(=O)c2c3c(nc4ccccc24)CCCC3)cc1	APE1 inh inconclusive
COC(=O)CSc1nc2c(c(-c3ccc(O)cc3)c1C#N)CCCC2	none
CC[C@]12c3[nH]c4cc(-c5ccco5)ccc4c3CCN1C(=O)[C@@H](CC(=O)NCC13CC4CC(CC(C4)C1)C3)C[C@@H]2C(=O)N1CCN(C(=O)c2ccco2)CC1	Pol iota inh 28.2µM (no result: Pol beta inh)
